The results in this text go back to PubChem BioAssay.

Active and inactive are the calls of the source. Unless noted, the rule behind the calls is not given here.

The test system of assay [1] is Wnt5a (protein binding on small-molecule microarray). Description: small molecules binding Wnt5a protein – biophysical, small-molecule microarray, 635/667 nm fluorescence, primary screen (AID 1142).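 Note: fluorescence read at 667 nm with signal to noise per printed feature.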 The note with it: 635 nm fluorescence, higher = more signal.
Assay [2] can be described thus: ATP-based viability of Huh7 replicon cells – cell-based, CellTiter-Glo luminescence, basal, 48 h, cytotoxicity control for HCV replication inhibitor project, primary screen (AID 1143).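 Note: Huh7 hepatoma cells carrying a hepatitis C replication reporter with no stimulus; test concentration not given here.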 The note with it: higher = more signal, called active from +8 up or from −8 down.
A short description of assay [3]: Pseudomonas biofilm growth suppression – PAO1 strain, BacTiter-Glo luminescence, LB-PBS, primary screen (AID 1144). The note with it: P. aeruginosa PAO1 biofilm, 12 h, higher = more signal.
Assay [4] in a line: basal CRE-LacZ reporter activity in PC12 – cell-based, unstimulated, primary screen (AID 1145). The settings on record: no forskolin, luminescence, 4.5 h, higher = more signal, called active from +8 up or from −8 down.
The nature of assay [5]: forskolin-driven CRE-LacZ activity in PC12 – cell-based, CRE-LacZ reporter, forskolin-stimulated, primary screen (AID 1146).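 Note: PC12 cells with 6xCRE LacZ reporter stimulated by forskolin 10 µM; beta-galactosidase reporter signal reflecting CREB driven transcription.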 The note with it: luminescence, 4.5 h, higher = more signal, called active from +8 up or from −8 down.
Assay [6] concerns the target Streptavidin (Streptomyces avidinii) (UniProt P22629). The assay can be described thus: compounds binding control protein streptavidin – biophysical, small-molecule microarray, 635/667 nm fluorescence, artefact control for SMM compound annotation, primary screen (AID 1147).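 Note: signal reflects streptavidin binding to arrayed compounds as a control protein.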 The note with it: higher = more signal.
A short description of assay [7]: probe aInhba binding on compound microarray – biochemical, small-molecule microarray, 635/667 nm fluorescence, primary screen (AID 1148).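 Note: score merges 667nm spot fluorescence with signal-to-noise for antibody binding to printed compounds.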 The settings on record: higher = more signal.
Assay [8] concerns the target Torsin-1A (Homo sapiens) (UniProt O14656). The assay can be described thus: TOR1A wild-type binding on microarray – cell lysate, small-molecule microarray, lysate, 635/667 nm, primary screen (AID 1149). The settings on record: COS7 hTOR1A-WT lysate, 635 nm fluorescence, higher = more signal.
For assay [9] the target is unchanged. Description: torsin A mutant lysate binding on microarrays – cell lysate, small-molecule microarray, COS7 lysate, 635/667 nm fluorescence, primary screen (AID 1150).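 Note: score pools 667 nm emission and signal to noise measuring lysate protein binding.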 The settings on record: COS7 hTOR1A mutant lysate, 635 nm fluorescence, higher = more signal.
The subject of assay [10] is Sonic hedgehog protein (Shh). The assay can be described thus: Sonic hedgehog microarray binding compounds – biochemical, small-molecule microarray, 635/667 nm fluorescence, primary screen (AID 1151).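 Note: Shh protein binding to compounds spotted on small-molecule microarray slides; score combines spot fluorescence intensity with signal-to-noise across triplicate slides.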 The settings on record: 635 nm fluorescence, higher = more signal.

Streptavidin (Streptomyces avidinii), sequence (P22629 whole entry, looked up): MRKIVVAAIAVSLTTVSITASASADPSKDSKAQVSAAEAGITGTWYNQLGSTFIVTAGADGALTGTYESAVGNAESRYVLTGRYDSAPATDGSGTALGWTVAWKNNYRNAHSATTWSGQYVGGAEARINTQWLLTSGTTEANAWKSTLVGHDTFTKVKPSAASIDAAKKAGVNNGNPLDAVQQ
Torsin-1A (Homo sapiens), sequence (O14656 whole entry, looked up): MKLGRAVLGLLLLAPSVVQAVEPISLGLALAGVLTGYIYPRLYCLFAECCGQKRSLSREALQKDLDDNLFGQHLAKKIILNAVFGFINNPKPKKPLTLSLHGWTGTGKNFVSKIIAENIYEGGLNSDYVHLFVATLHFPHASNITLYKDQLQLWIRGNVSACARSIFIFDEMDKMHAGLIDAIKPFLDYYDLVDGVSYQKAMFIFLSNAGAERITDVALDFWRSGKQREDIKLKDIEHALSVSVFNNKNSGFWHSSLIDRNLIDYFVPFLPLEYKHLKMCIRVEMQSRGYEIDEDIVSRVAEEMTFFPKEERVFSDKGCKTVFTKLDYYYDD

With `COc1ccc(COC(=O)NN=C2C[C@@H](O)[C@@H](O)[C@@H]3[C@@H]4C(=O)N(c5cccc(Oc6ccccc6)c5)C(=O)[C@@H]4CC[C@@H]23)cc1`, the composite z-score was -0.365 in assay [1]; 0.519 in assay [6]; -0.162 in [7]; 0.574 in the assay with Torsin-1A (Homo sapiens) [8]; -0.101 with Torsin-1A (Homo sapiens) [9]; -1.38 in [10]. Besides, the z-score was -0.201 (inactive) in assay [2], 0.791 (inactive) in [3], 2.15 (inactive) in assay [4] and 0.087 (inactive) in assay [5].

Regarding `CCOC(=O)[C@H](CC(C)C)NC(=O)CCC1CC(OC(=O)NCc2ccc3c(c2)OCO3)CC2(CCCC(COC(=O)NCc3cccc(C(F)(F)F)c3)O2)O1` (stereo not given in full), the composite z-score is -0.194 in assay [1]; -0.113 in [6]; 0.0184 in assay [7]; 0.175 with Torsin-1A (Homo sapiens) [8]; -0.272 with Torsin-1A (Homo sapiens) [9]; 0.387 in assay [10]. Moreover, the z-score was -0.183 (inactive) in assay [2], -0.67 (inactive) in assay [3], 0.11 (inactive) in [4] and 0.814 (inactive) in assay [5].

As to `CO[C@@H]1COC(=O)[C@@H](C)NC(=O)CC=C[C@@H](C)[C@H](NS(=O)(=O)c2ccc(C)cc2)COC(=O)[C@H](C)NC(=O)CC=C[C@H]1C`, the composite z-score in [1] was -0.0222; in assay [6] it was -0.967; in [7], -0.218; in the assay with Torsin-1A (Homo sapiens) [8], 1.31; with Torsin-1A (Homo sapiens) [9], 0.584; in assay [10] it was 1.33. Moreover, the z-score in assay [2] was 0.806 (inactive); in assay [3], 0.829 (inactive); in assay [4], 0.881 (inactive); in assay [5], -0.314 (inactive).

On to `COC(=O)[C@H](C)NC(=O)CCC1CC(OC(=O)NCCc2ccc(F)cc2)CC2(CCCC(COC(=O)NCc3cccc(C(F)(F)F)c3)O2)O1` (stereo not given in full), for which the composite z-score in assay [1] was 0.116; in assay [6], 0.213; in assay [7], -0.242; with Torsin-1A (Homo sapiens) [8], 0.818; with Torsin-1A (Homo sapiens) [9] it was 0.0548; in assay [10] it was 1.09. Besides, the z-score in assay [2] was -0.382 (inactive); in [3] it was 0.198 (inactive); in [4], 0.0178 (inactive); in assay [5], 0.144 (inactive).

With `CON=C(C)CCC(=O)OC[C@H]1O[C@H](c2ccccc2)C=C[C@@H]1Oc1ccc(OC)cc1`, the composite z-score in [1] was 0.564; in [6], 0.0584; in [7], -0.0963; with Torsin-1A (Homo sapiens) [8] it was 0.0952; in the assay with Torsin-1A (Homo sapiens) [9], -0.013; in [10], 0.556. The z-score in assay [2] is -0.539 (inactive); in assay [3], -0.38 (inactive); in assay [4] it was 1.88 (inactive); in assay [5] it was -0.0322 (inactive).

`COC(=O)CC=C[C@@H](C)[C@@H]1C=C[C@H](O)[C@@H](CO)O1`: the composite z-score was -0.27 in assay [1]; 0.89 in assay [6]; -0.163 in assay [7]; 0.473 in the assay with Torsin-1A (Homo sapiens) [8]; 0.448 in the assay with Torsin-1A (Homo sapiens) [9]; 0.495 in [10]. Besides, the z-score in [2] is 0.362 (inactive); in [3], -0.159 (inactive); in [4] it was 0.648 (inactive); in assay [5], 1.03 (inactive).

Consider `COCOc1ccc(Br)cc1C(=O)[C@@H]1O[C@H]1c1cccc(OC)c1`, for which the composite z-score was -0.202 in assay [1]; 0.015 in assay [6]; -0.149 in assay [7]; 0.736 with Torsin-1A (Homo sapiens) [8]; 0.437 in the assay with Torsin-1A (Homo sapiens) [9]; 0.349 in [10]. For the same compound, the z-score in [2] was -1.97 (inactive); in assay [3] it was 0.64 (inactive); in [4], 1.2 (inactive); in [5] it was -0.37 (inactive).

On to `CCOC(=O)C1=NO[C@@]2(C=C(Br)C3(OCCCO3)[C@H]3O[C@H]32)C1`, for which the composite z-score in assay [1] is 0.4; in assay [6] it was 1.45; in assay [7], -0.0313; in the assay with Torsin-1A (Homo sapiens) [8], 0.712; with Torsin-1A (Homo sapiens) [9] it was 0.332; in assay [10] it was 0.959. Besides, the z-score is 0.164 (inactive) in [2], 0.208 (inactive) in assay [3], -0.258 (inactive) in [4] and 0.572 (inactive) in [5].

For `CC(C)(C)N1C(=O)[C@H]2[C@H]3[C@H](O)C=CC(=O)[C@@H]3CC[C@H]2C1=O`, the composite z-score in [1] was 0.307; in [6], 0.4; in assay [7] it was -0.128; in the assay with Torsin-1A (Homo sapiens) [8] it was 0.281; in the assay with Torsin-1A (Homo sapiens) [9], 0.252; in assay [10], 0.521. Also, the z-score in [2] is 0.536 (inactive); in assay [3] it was 0.0768 (inactive); in assay [4], 1.06 (inactive); in [5], -0.0003 (inactive).

As to `CCOC(=O)CCN1C(=O)[C@H]2[C@H]3[C@H](O)[C@H](O)CC(=NNC(=O)OCc4ccccc4)[C@@H]3CC[C@H]2C1=O`, the composite z-score in assay [1] is 0.109; in assay [6], 0.551; in assay [7], -0.218; with Torsin-1A (Homo sapiens) [8], 0.701; with Torsin-1A (Homo sapiens) [9], 0.672; in assay [10], 1.26. In addition, the z-score is 0.13 (inactive) in [2], -0.143 (inactive) in assay [3], 0.161 (inactive) in assay [4] and -0.244 (inactive) in [5].

On to `CC(C)=NO[C@H](C)c1cn([C@H](CO)Cc2ccccc2)nn1`, for which the composite z-score in assay [1] is -0.179; in assay [6] it was 1.14; in [7], -0.0178; with Torsin-1A (Homo sapiens) [8], -0.232; in the assay with Torsin-1A (Homo sapiens) [9], 0.015; in assay [10], -0.195. Further, the z-score in assay [2] was -0.684 (inactive); in assay [3], 0.159 (inactive); in [4], 1.61 (inactive); in [5], 0.112 (inactive).

Regarding `COc1ccc(O[C@H]2C=C[C@@H](c3ccccc3)O[C@@H]2COC(=O)CCC(C)=NO[C@@H]2O[C@H](COC(C)=O)[C@@H](OC(C)=O)[C@H](OC(C)=O)[C@H]2OC(C)=O)cc1`, the composite z-score in assay [1] was 0.0276; in [6] it was 0.484; in assay [7] it was -0.106; with Torsin-1A (Homo sapiens) [8] it was 0.495; with Torsin-1A (Homo sapiens) [9], 0.21; in [10] it was 0.918. The z-score in [2] is -0.178 (inactive); in assay [3], -0.333 (inactive); in [4], 2.85 (inactive); in assay [5], 0.847 (inactive).
